This is a sample that favours compounds with a hit; in the whole collection about 1.1% have one here.
Vaccinia Venus – vaccinia inhibition (Venus reporter); Vaccinia virus Venus reporter expression, fluorescence; Potency, µM (top dose mostly 36.5 µM), without a hit: top-dose activity change, negative = inhibition, hits mostly inhibitors; hit rate 0.46% among 330,000; AID 720580; calls by dose curve; tested in A549 cells; also: nearly all actives have a fitted effect of over 30% in size
AmpC no deterg – AmpC beta-lactamase inhibition without detergent; hit rate 0.52% among 330,000; Potency, µM (titrated, usually from 57.1 µM), for inactives: at the highest dose activity change, negative = inhibition, most hits filed as inhibitors; AmpC nitrocefin hydrolysis, absorbance 480 nm, 0.0001% Triton; P00811;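 also: plate controls were no compound for no effect and no enzyme for full effect; nearly all actives have a fitted effect of over 20% in size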
Target sequence (P00811 whole entry, looked up): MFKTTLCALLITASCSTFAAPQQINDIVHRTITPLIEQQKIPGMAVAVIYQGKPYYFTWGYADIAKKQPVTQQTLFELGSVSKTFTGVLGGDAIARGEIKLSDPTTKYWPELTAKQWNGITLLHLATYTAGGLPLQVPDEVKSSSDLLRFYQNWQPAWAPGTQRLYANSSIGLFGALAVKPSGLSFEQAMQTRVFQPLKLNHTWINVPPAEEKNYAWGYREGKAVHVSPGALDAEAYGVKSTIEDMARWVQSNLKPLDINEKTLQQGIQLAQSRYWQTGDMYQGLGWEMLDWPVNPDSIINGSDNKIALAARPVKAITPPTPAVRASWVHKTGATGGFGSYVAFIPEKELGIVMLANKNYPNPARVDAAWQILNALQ
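AmpC (5.3 nM in the dispensed reagent) in 20 mM phosphate pH 7.0 with 0.01% (detergent screen) or 0.0001% Triton X-100 was preincubated with compounds for 15 min at room temperature. Nitrocefin was then added from an 800 uM solution, and hydrolysis was followed at 480 nm.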
AmpC detergent – blocks E. coli AmpC beta-lactamase in detergent assay. Potency, µM (doses to about 114 µM), for inactives: top-dose activity change, negative = inhibition, hits mostly inhibitors. AID 485294. AmpC hydrolysis of nitrocefin, absorbance 480 nm, 0.01% Triton. P00811. hit rate 0.041% among 370,000;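 also: 0% = no-compound wells and -100% = no-enzyme wells; nearly all actives have a fitted effect of over 25% in size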
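20 mM phosphate pH 7.0 + 0.01% (detergent screen) or 0.0001% Triton X-100; 5.3 nM AmpC reagent; cpd preinc 15 min RT; nitrocefin (800 uM stock) to start; A480 q20 s × 4 min; Activity was normalised to no-enzyme and no-compound control wells.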
Vaccinia mCherry – vaccinia inhibition (mCherry reporter); Vaccinia virus mCherry reporter infection, fluorescence; Potency, µM (doses to about 36.5 µM), for the others: at the highest dose activity change, negative = inhibition, hits mostly inhibitors; hit rate 0.63% among 310,000; calls by dose curve; tested in A549 cells; also: nearly all actives have a fitted effect of over 35% in size
An asterisk follows results filed as active; i = inactive; ? = inconclusive; / = no result shown; + = active, no number; [ ] = another dose, or the depositor's remark. Unless noted, calls follow the shape of the dose curve; as a rule, active = well fitted curve in the direction sought with a large enough effect; inconclusive = small, poorly fitted or top-dose-only effect, or another doubt; inactive = no such curve, though single readings can be large; an effect the other way counts as inactive or inconclusive. Unless noted, % is scaled to controls: 0 for no effect and ±100 for the full control effect; potency is read from the fitted curve at half-maximal effect.

SMILES	Vaccinia Venus	AmpC no deterg	AmpC detergent	Vaccinia mCherry
CC(NC(=O)NNC(N)=S)(C(F)(F)F)C(F)(F)F	28.2µM*	-7.6%	4.0%	?
Cc1ccc(C(C)C)cc1OCC(=O)Nc1nnc(C2CC2)s1	13.9%	-22.1%	/	2µM*
Cc1cc(NC(=O)c2noc3c2CCc2ccccc2-3)n(-c2ccccc2)n1	-27.1%	1µM*	2.4%	-6.0%
CCCOC(=O)c1ccc(NC(=O)c2ccccc2OC)cc1	8.1%	-5.6%	?	i
COc1cccc(/C=N/Nc2nc3ccccc3n3cnnc23)c1O	?	-18.4%	-11.3%	4.47µM*
Cc1nn(-c2ccc(F)cc2)c(Cl)c1/C=N/NC(=O)c1cccs1	?	28.2µM*	-1.1%	i
CC1CCN(c2ccccc2NC(=S)NC(=O)c2cccs2)CC1	-5.8%	10µM*	-2.5%	1.3%[1.46 µM]
N#CC1=C(N)Oc2cc(N)ccc2C1c1ccccc1Cl (stereo not drawn)	/	-48.1%	?	/
C(=Nc1ccc(/C=C/c2ccnc3ccccc23)cc1)c1cccs1	-6.1%	/	/	3.5%
CCS(=O)(=O)c1ccc(N=Nc2ccc(O)c3ncccc23)c(OC)c1	?	-13.9%	1.1%	7.94µM*
C=C[C@]1(C)C=C2C(=O)[C@@]3(O)OC(=O)[C@@]4(CCCC(C)(C)[C@H]34)[C@@]2(O)CC1	10µM*	/	/	8.91µM*
Cc1cccc(NC(=O)COc2ccccc2C(=O)Nc2ccccc2)c1	-12.4%	/	/	i
CCn1c(SCC(=O)NCc2ccc(F)cc2)nc2c(c1=O)SC(C)C2 (stereo not drawn)	-9.0%	-13.4%	-7.7%	4.5%
O=C(Nc1cc(Sc2ccccn2)cc([N+](=O)[O-])c1)c1ccc(Cl)cc1	10µM*	31.6µM*	-2.5%	/
CC1C(=O)N(Cc2cn(CC3CCCCC3)nn2)CCS(=O)(=O)N1Cc1ccc(-c2ccc(Cl)c(Cl)c2)cc1 (stereo not drawn)	-21.5%	/	/	-5.2%
Cc1cc(=O)n(CCO)c(O)c1C#N	/	-19.3%	2.4%	/
Cc1c(C(=O)NC2CCCC2)sc2ncnc(NCCN(C)C)c12	-4.1%	/	/	-6.6%
O=C(Cc1ccsc1)Nc1ccc(S(=O)(=O)C(F)F)cc1	?	-28.2%	-10.4%	10µM*
C[C@H]1CC[C@]2(NC1)O[C@H]1C[C@H]3[C@@H]4CC[C@H]5C[C@@H](O)CC[C@]5(C)[C@H]4CC[C@]3(C)[C@H]1[C@@H]2C	-8.5%	/	/	-17.1%
CCCN1C(=O)c2ccccc2NC1c1ccc(OC)c(COc2ccc([N+](=O)[O-])cc2)c1 (stereo not drawn)	-11.2%	/	/	17.3%
CCc1cccc(CC)c1NC(=O)CSc1nc2ccc(N3C(=O)C4C5C=CC(C5)C4C3=O)cc2s1 (stereo not drawn)	?	-37.7%	3.8%	?
CS(=O)(=O)c1ccc(-c2cccc3c2OC(CNC(=O)c2ccnc(Cl)c2)C3)cc1 (stereo not drawn)	0.0%	/	/	-4.7%
COc1cccc(NC(=O)c2ccc(-c3ccc([N+](=O)[O-])cc3)o2)c1	-18.1%	17.8µM*	-6.2%	-5.2%
Cc1cc(-c2ccc(N=Nc3c(S(=O)(=O)O)cc4cc(S(=O)(=O)O)cc(N)c4c3O)c(C)c2)ccc1N=Nc1c(S(=O)(=O)O)cc2cc(S(=O)(=O)O)cc(N)c2c1O	/	-51.9%	12.6µM*	/
COc1ccccc1NC(=O)c1nn(-c2ccccc2)ccc1=O	-18.7%	0.141µM*	-3.3%	/
SMILES	Vaccinia Venus	AmpC no deterg	AmpC detergent	Vaccinia mCherry
Cc1nn(C)c(C(=O)Nc2ccc(S(=O)(=O)NC34CC5CC(CC(C5)C3)C4)cc2)c1Br	?	-7.0%	-8.9%	12.6µM*
NC(=O)[C@H]1CC2(CC(c3cccc(NC(=O)COc4ccc(Cl)cc4)c3)=NO2)CN1C(=O)c1ccc(Cl)cc1 (stereo partly drawn)	11.2µM*	121.8%	-9.7%	11.2µM*
CCn1c(=S)sc2c(=O)n(CC(=O)Nc3ccc(Cl)cc3)c(C)nc21	-4.6%	7.08µM*	-3.3%	-10.4%
CC(=O)N1CCC[C@H]1C(=O)NCC1Cc2cc(F)cc(-c3ccc(F)c(C)c3)c2O1 (stereo partly drawn)	-1.8%	/	/	-14.4%
COCOCCn1cc(CN2CCS(=O)(=O)N(Cc3ccc(-c4ccc(Cl)c(Cl)c4)cc3)C(C)C2=O)nn1 (stereo not drawn)	12.6µM*	/	/	?
CC(C)OC(=O)c1ccc(NCc2cc(O)ccc2O)cc1	-16.2%	/	/	?
CCSc1nc2ccccc2n1C(=O)/C=C\c1ccc(OC)c(OC)c1	?	-9.7%	8.1%	12.6µM*
Cc1cc(OCC(=O)Nc2nnc(C3CC3)s2)ccc1C(C)C	/	-5.6%	-4.0%	/
S=c1[nH]nc(-c2cc(-c3ccccc3)n[nH]2)n1/N=C/C(Br)=C/c1ccccc1	?	-34.7%	1.3%	14.1µM*
C[C@]12CC[C@@H]3c4ccc(O)cc4[C@@H](O)C[C@H]3[C@@H]1CC[C@@H]2O	/	-29.5%	-4.8%	/
O=C1OC(c2ccccc2)(c2ccc3cc(O)ccc3c2)c2ccccc21 (stereo not drawn)	?	/	/	7.94µM*
CCN(CC)C(=O)[C@H]1C[C@H](CC(=O)NCCCn2ccnc2)C(=O)N2CCc3c([nH]c4cc(-c5ccco5)ccc34)[C@]12C	-18.5%	161.3%	/	-14.9%
C/C(N)=C(/C#N)C(=O)CSc1nnc(COc2ccccc2Cl)o1	?	-1.6%	-1.9%	7.94µM*
CN1CCN(S(=O)(=O)c2cccs2)CC1	-10.2%	-13.6%	3.2%	i
Cc1sc(NC(=O)CSc2n[nH]c(N)n2)c(C#N)c1C	-2.4%	/	/	?
O=C(Nc1ccc(Cl)cc1)/C(=C/c1cccc(O)c1)c1nc2ccccc2s1	10µM*	-52.0%	-1.3%	11.2µM*
COc1cc2nc(N3CCCC(O)C3)c(CNCc3ccccc3C(F)(F)F)cc2c(OC)c1OC (stereo not drawn)	-18.1%	/	/	-11.1%
CCc1nc(N=Nc2c(O)[nH]c3ccccc23)c2c3c(sc2n1)CCC3	10µM*	-19.4%	3.0%	15.8µM*
COc1ccccc1C1CN(CCNC(=O)[C@@H]2CSC(=O)N2)Cc2ccccc2O1 (stereo partly drawn)	-7.3%	/	/	-7.8%
COCCC(=O)NCC1Cc2cc(Cl)cc(-c3ccc4[nH]ccc4c3)c2O1 (stereo not drawn)	-4.0%	/	/	-9.0%
Cc1cnc(C)c(-c2cccc3c2OC(CNC(=O)c2cc(C)on2)C3)n1 (stereo not drawn)	2.0%	/	/	-16.0%
O=C(c1ccc(F)c(F)c1)N1CCOc2ccc(CN3CCN(CCO)CC3)cc2C1	0.0%	/	/	i
COc1cc(/C=C/C(=O)c2ccc3c(c2)OCCO3)cc(Br)c1OCC(=O)N(C)C	?	160.9%	-14.7%	2.82µM*
CCC(Sc1nc(=O)cc(N)n1CCc1ccccc1)C(=O)Nc1cc(C)on1 (stereo not drawn)	9.9%	2.82µM*	?	-10.6%
Nc1c2c(nc3ccccc13)CCCC2	-11.5%	-23.1%	?	-0.1%
Cc1ccc2nc(N3CCCCCC3)c(CN(CC3CCCO3)C(=O)c3cncs3)cc2c1 (stereo not drawn)	-8.7%	/	/	-17.2%
Cc1cc(C(=O)N2CC(C)CC(C)C2)n(-c2ccccc2)n1 (stereo not drawn)	-19.0%	8.91µM*	?	-0.3%
COC(=O)[C@@H]1CCCN1C(=O)c1cc(NC(=O)c2ccccc2)cc2ncn(C3CCCC3)c12	0.0%	/	/	-2.7%
Cc1cc(O)c(Sc2ncn[nH]2)cc1NS(=O)(=O)c1ccc(Cl)cc1	-16.2%	-17.0%	14.0%	-27.1%
COc1ccc(-n2c3c(cc(C(=O)N4CCCCC4)c2=O)C(=O)CC(C)(C)C3)cc1	14.1µM*	-1.1%	?	?
